Measured values published in ChEMBL document CHEMBL1961873, “Compounds: GSK PKIS; Assays: Nanosyn kinase panel” (2012).

Columns and labels:
[1] = biological target: Tyrosine-protein kinase CSK (Homo sapiens) (UniProt P41240); conditions: at 1 µM;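 also: each value is an averaged inhibition reading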
[2] = biological target: T1, Discoidin domain-containing receptor 2 (Homo sapiens) (UniProt Q16832); conditions: at 0.1 µM
T1 sequence (whole entry): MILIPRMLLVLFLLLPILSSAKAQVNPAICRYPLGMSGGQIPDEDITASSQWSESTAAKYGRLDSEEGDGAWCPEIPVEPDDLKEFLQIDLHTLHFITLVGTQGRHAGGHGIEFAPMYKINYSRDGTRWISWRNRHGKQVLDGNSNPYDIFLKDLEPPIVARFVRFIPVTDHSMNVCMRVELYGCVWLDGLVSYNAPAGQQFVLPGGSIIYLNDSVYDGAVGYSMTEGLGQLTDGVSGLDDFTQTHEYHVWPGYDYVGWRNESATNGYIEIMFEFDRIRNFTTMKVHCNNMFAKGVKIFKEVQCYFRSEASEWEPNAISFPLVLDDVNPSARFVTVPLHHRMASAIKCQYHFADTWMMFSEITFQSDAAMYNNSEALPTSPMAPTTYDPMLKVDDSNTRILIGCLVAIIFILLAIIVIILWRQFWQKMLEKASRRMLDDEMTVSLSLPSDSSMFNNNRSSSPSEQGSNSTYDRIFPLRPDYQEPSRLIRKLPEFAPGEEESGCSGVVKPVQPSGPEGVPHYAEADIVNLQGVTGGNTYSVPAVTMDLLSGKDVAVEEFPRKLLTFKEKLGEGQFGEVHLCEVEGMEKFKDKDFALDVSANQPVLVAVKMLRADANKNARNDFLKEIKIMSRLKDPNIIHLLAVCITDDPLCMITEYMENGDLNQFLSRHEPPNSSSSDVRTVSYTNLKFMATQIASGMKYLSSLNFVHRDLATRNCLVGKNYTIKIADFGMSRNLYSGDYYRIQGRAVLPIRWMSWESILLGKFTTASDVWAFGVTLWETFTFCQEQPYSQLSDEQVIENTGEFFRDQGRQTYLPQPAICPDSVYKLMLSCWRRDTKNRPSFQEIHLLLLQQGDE

[3] = biological target: T1, Discoidin domain-containing receptor 2 (Homo sapiens); conditions: at 1 µM
[4] = biological target: Epidermal growth factor receptor (Homo sapiens) (UniProt P00533); conditions: at 0.1 µM
Chain of Epidermal growth factor receptor (Homo sapiens) (P00533 whole entry): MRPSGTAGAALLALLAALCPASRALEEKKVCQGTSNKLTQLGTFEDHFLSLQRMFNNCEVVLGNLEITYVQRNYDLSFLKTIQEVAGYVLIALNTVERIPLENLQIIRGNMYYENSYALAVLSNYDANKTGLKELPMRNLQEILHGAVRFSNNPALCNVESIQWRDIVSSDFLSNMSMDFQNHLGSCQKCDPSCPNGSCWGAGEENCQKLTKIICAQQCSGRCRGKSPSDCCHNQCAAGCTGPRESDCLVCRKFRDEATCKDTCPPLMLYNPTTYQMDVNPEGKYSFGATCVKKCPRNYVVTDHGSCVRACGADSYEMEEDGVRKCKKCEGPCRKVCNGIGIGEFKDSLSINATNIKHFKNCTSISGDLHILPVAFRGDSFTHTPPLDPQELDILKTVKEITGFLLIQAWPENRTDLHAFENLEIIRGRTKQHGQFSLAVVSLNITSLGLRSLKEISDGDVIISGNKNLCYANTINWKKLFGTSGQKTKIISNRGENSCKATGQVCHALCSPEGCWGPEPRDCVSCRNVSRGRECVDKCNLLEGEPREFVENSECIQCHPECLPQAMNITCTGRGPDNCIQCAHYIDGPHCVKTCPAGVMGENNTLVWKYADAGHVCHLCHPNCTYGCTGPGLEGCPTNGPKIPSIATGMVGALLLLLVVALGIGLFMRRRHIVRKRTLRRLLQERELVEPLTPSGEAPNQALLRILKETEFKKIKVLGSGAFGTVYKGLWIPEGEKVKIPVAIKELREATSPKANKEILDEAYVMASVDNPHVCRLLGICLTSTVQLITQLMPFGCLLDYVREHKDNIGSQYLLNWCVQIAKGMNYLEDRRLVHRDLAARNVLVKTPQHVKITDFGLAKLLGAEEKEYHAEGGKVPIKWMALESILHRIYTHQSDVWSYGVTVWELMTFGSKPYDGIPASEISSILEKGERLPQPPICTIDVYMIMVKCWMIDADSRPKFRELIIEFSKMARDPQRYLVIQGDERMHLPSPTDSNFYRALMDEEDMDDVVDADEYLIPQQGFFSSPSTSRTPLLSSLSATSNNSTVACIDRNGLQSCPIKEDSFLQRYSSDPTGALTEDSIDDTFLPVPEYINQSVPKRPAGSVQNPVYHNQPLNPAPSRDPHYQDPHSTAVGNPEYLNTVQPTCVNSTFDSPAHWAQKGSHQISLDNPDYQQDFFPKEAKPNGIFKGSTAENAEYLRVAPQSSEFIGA

[5] = biological target: Epidermal growth factor receptor (Homo sapiens) (UniProt P00533); conditions: at 1 µM
[6] = system: Epidermal growth factor receptor (Homo sapiens), P00533 [L858R]; conditions: at 0.1 µM
[7] = system: Epidermal growth factor receptor (Homo sapiens), P00533 [L858R]; conditions: at 1 µM
[8] = system: Epidermal growth factor receptor (Homo sapiens), P00533 [L861Q]; conditions: at 0.1 µM
Chain of Epidermal growth factor receptor (Homo sapiens), P00533 [L861Q] (P00533 whole entry L861Q): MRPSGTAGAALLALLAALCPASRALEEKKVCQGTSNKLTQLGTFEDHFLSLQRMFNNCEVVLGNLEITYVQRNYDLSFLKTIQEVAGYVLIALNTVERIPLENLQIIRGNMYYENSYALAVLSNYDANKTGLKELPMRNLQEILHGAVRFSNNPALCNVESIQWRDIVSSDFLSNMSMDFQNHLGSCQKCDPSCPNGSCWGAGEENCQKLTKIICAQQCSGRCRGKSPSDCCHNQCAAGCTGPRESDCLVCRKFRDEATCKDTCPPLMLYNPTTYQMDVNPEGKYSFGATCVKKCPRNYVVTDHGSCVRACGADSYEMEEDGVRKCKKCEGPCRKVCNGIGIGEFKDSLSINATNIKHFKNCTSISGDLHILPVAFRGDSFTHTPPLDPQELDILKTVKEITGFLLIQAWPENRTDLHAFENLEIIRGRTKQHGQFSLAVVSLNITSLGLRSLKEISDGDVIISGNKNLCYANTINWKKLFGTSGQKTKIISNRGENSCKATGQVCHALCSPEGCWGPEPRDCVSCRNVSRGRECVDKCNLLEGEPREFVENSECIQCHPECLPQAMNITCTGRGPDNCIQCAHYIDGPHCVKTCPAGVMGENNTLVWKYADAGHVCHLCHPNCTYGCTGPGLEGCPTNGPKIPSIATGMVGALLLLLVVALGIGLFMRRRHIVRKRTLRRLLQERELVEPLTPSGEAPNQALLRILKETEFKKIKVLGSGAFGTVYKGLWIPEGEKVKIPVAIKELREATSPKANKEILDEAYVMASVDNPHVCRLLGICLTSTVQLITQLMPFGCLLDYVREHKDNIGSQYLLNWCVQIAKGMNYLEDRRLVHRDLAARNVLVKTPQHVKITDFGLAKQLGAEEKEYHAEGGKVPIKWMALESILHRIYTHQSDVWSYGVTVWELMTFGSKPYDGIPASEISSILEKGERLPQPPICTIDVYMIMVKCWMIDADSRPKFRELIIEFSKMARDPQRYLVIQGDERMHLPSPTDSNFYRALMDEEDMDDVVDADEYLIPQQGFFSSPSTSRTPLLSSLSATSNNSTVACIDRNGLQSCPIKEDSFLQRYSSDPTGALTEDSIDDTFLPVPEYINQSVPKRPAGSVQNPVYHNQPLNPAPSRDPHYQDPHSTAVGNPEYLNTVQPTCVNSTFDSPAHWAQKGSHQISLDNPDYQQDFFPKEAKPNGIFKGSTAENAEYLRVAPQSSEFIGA

[9] = system: Epidermal growth factor receptor (Homo sapiens), P00533 [L861Q]; conditions: at 1 µM
[10] = system: Epidermal growth factor receptor (Homo sapiens), P00533 [T790M]; conditions: at 0.1 µM
[11] = system: Epidermal growth factor receptor (Homo sapiens), P00533 [T790M]; conditions: at 1 µM
[12] = system: Epidermal growth factor receptor (Homo sapiens), P00533 [L858R,T790M]; conditions: at 0.1 µM
Chain of Epidermal growth factor receptor (Homo sapiens), P00533 [L858R,T790M] (P00533 whole entry T790M/L858R, looked up): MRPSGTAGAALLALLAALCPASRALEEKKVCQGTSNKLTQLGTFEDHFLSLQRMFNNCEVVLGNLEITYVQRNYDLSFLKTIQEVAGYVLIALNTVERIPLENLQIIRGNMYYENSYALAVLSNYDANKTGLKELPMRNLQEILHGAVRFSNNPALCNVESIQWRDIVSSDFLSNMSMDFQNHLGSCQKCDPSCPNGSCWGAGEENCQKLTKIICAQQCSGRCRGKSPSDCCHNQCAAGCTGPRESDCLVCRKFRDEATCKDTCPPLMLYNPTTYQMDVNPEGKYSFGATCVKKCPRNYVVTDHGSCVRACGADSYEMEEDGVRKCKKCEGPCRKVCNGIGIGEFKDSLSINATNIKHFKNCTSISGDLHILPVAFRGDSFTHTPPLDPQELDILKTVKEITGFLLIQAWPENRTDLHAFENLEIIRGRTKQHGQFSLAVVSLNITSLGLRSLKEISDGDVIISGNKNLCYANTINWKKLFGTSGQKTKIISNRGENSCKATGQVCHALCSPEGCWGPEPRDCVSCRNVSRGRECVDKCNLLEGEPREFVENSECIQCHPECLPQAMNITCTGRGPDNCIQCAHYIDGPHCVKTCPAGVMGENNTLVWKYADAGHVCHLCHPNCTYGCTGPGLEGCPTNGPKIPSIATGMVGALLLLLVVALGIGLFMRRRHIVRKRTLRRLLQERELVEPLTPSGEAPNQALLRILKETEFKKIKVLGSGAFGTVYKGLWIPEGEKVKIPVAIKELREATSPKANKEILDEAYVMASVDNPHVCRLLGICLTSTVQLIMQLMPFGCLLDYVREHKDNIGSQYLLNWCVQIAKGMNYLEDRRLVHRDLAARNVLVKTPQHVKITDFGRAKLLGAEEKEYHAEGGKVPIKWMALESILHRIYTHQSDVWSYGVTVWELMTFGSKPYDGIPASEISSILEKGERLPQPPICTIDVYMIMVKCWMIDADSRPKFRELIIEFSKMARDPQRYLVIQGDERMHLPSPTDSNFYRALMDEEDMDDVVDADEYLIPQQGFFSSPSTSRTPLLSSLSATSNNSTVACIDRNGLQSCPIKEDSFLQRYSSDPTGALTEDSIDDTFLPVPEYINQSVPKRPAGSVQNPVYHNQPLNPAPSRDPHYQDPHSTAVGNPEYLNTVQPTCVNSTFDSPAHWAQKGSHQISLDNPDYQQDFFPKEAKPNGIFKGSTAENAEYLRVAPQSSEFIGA

[13] = system: Epidermal growth factor receptor (Homo sapiens), P00533 [L858R,T790M]; conditions: at 1 µM
[14] = biological target: Ephrin type-A receptor 2 (Homo sapiens) (UniProt P29317); conditions: at 0.1 µM
Chain of Ephrin type-A receptor 2 (Homo sapiens) (P29317 whole entry): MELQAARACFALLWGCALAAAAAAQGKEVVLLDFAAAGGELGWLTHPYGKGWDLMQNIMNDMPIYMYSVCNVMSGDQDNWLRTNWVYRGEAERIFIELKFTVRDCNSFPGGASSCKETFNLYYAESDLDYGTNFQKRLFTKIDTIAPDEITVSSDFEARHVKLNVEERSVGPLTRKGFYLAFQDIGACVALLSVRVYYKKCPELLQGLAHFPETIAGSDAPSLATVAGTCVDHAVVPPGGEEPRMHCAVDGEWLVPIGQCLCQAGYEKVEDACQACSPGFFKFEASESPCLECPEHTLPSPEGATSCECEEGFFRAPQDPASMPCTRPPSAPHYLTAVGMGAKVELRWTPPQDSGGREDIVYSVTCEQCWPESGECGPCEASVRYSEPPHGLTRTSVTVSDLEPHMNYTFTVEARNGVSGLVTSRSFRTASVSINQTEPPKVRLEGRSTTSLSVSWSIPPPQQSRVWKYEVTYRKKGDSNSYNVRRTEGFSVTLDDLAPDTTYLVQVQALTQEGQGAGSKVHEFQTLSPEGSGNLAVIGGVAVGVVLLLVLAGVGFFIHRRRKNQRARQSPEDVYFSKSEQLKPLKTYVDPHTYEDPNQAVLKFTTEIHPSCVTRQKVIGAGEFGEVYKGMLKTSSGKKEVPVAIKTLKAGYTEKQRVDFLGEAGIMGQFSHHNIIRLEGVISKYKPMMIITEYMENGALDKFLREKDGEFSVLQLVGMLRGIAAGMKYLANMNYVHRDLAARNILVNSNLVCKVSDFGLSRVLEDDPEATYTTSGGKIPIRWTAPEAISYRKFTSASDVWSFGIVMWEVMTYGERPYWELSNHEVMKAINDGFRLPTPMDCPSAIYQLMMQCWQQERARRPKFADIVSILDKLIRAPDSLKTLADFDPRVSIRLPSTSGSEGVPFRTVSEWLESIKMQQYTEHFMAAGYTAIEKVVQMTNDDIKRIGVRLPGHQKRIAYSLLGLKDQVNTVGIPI

[15] = biological target: Ephrin type-A receptor 2 (Homo sapiens) (UniProt P29317); conditions: at 1 µM
[16] = biological target: T2, Ephrin type-A receptor 3 (Homo sapiens) (UniProt P29320); conditions: at 0.1 µM
T2 sequence (whole entry): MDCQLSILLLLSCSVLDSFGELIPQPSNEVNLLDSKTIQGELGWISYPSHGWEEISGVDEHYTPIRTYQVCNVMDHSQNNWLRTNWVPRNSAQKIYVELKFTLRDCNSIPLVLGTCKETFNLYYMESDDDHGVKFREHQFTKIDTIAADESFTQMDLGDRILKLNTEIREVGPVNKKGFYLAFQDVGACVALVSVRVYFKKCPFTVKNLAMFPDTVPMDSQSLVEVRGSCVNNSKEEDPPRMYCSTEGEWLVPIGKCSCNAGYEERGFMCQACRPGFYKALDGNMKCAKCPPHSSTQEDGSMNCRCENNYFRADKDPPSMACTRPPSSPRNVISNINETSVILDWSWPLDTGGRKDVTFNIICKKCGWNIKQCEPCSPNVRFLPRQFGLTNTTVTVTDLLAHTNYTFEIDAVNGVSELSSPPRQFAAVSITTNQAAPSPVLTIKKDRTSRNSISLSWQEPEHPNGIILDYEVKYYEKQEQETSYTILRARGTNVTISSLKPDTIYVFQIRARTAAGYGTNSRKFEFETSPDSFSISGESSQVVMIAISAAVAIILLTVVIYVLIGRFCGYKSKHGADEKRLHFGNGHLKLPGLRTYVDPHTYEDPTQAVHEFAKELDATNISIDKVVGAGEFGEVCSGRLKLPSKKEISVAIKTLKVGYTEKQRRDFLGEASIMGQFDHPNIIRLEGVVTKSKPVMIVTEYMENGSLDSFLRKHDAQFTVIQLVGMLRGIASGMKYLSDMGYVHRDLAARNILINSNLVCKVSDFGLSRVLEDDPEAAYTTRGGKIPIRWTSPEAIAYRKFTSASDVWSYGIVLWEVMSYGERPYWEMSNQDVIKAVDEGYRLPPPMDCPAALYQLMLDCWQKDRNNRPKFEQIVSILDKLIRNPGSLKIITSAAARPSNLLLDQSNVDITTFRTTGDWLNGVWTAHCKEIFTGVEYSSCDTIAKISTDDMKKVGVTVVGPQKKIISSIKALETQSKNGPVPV

[17] = biological target: T2, Ephrin type-A receptor 3 (Homo sapiens); conditions: at 1 µM
[18] = biological target: Ephrin type-A receptor 4 (Homo sapiens) (UniProt P54764); conditions: at 0.1 µM
[19] = biological target: Ephrin type-A receptor 4 (Homo sapiens) (UniProt P54764); conditions: at 1 µM
[20] = biological target: T3, Ephrin type-B receptor 2 (Homo sapiens) (UniProt P29323); conditions: at 0.1 µM;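 also: reported as mean inhibition of EPHB2, from the GSK PKIS dataset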
T3 sequence (whole entry): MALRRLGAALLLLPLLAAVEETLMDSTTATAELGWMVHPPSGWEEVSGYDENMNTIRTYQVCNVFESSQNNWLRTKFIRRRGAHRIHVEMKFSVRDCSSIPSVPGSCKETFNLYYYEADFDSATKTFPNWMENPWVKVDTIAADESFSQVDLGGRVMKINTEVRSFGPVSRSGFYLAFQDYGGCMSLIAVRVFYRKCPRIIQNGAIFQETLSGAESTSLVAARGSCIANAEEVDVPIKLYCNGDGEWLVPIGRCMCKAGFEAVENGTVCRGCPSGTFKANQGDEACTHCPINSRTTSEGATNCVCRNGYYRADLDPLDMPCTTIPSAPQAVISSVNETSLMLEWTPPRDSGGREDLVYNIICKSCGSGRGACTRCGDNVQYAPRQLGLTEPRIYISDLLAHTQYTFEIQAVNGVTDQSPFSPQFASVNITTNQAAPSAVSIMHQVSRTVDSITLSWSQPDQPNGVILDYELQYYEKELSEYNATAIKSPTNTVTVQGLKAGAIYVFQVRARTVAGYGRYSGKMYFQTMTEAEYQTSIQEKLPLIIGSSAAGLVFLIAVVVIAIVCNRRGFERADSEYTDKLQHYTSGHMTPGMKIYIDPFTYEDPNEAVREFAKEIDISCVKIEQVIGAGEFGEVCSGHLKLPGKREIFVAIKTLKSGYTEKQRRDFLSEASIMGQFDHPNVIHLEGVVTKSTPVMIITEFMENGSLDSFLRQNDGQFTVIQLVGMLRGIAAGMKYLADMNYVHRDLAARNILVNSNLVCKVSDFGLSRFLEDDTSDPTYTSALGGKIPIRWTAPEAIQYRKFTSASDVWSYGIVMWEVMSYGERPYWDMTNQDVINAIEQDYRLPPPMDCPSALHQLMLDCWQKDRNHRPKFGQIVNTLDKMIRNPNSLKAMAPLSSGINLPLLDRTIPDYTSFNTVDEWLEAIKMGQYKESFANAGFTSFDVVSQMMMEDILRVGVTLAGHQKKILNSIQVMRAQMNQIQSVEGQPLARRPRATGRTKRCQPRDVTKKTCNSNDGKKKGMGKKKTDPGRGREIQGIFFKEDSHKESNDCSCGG

Chain of Tyrosine-protein kinase CSK (Homo sapiens) (P41240 2-450 limits assumed): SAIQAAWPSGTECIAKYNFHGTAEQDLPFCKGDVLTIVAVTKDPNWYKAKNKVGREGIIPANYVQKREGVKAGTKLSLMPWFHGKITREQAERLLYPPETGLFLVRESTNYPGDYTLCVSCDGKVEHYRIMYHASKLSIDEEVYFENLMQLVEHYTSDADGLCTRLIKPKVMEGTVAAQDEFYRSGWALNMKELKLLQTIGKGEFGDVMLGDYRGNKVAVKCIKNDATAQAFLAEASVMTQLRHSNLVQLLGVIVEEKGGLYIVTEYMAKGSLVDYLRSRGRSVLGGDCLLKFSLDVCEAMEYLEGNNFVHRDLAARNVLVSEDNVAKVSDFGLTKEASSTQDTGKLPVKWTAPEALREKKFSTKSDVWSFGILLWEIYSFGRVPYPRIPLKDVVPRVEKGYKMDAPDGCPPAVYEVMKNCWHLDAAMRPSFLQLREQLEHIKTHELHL

SMILES | inhibition [1] [%] | inhibition [2] [%] | inhibition [3] [%] | inhibition [4] [%] | inhibition [5] [%] | inhibition [6] [%] | inhibition [7] [%] | inhibition [8] [%] | inhibition [9] [%] | inhibition [10] [%] | inhibition [11] [%] | inhibition [12] [%] | inhibition [13] [%] | inhibition [14] [%] | inhibition [15] [%] | inhibition [16] [%] | inhibition [17] [%] | inhibition [18] [%] | inhibition [19] [%] | inhibition [20] [%]
CCn1c(-c2nonc2N)nc2c(C#CC(C)(C)O)nc(OC[C@@H](N)c3ccccc3)cc21 | -2.13 | 4.51 | 12.2 | 0.44 | 3.81 | -1.04 | -2.49 | -1.53 | -1.51 | -1.77 | -1.79 | -0.23 | 0.54 | -1.19 | 0.2 | -1.62 | 7.71 | -5.47 | 6.31 | 5
Cc1nnc(-c2ccc(C)c(-c3ccc(C(=O)Nc4cccc(C#N)c4)cc3)c2)o1 | 6.38 | 1.45 | 1.83 | 6.74 | 8.18 | 0.95 | 3.01 | 1.88 | 2.37 | 1.41 | 2.44 | 0.19 | 2.34 | -0.29 | -0.3 | 4.6 | 2.95 | 6.99 | 4.3 | 5.86
Nc1nc(-c2ccccn2)c(-c2ccc3ncccc3n2)s1 | 4.7 | 3.14 | -1.29 | 1.32 | 1.23 | 3.43 | 2.31 | 1.79 | 4.31 | 1.91 | 1.67 | 2.24 | 1.13 | 0.85 | 0.89 | 2.58 | 3.28 | 7.9 | 8.8 | 5.32
O=C(Nc1n[nH]c2nc(-c3ccco3)c(Br)cc12)C1CC1 | 4.14 | 0.37 | 2.85 | 2.5 | 5.12 | 3.62 | 0.54 | 0.96 | 1.89 | 1.4 | -0.71 | 5.44 | 0.25 | 1.53 | 1.29 | 6.55 | 4.24 | 7.41 | 2.95 | 7.31
O=C1Nc2ccc(C(=O)c3ccco3)cc2C1=Cc1cc(Cl)c(O)c(Cl)c1 | 7.85 | 2.1 | 6.8 | 1.89 | 5.16 | 4.06 | 13.7 | 3.88 | 19.6 | 1.42 | 1.86 | 1.63 | 4.94 | -2.48 | -0.21 | 2.92 | 6.1 | 8.25 | 14.3 | 10.7
Cc1cc(O)cc(C)c1/C=C/c1cncc(-c2nn[nH]n2)c1 | 43.4 | 1.73 | 6.08 | -1.53 | 15.8 | 10.4 | 56.9 | 3.95 | 21.2 | 2.17 | 3.37 | 2.15 | 2.05 | 39.5 | 84.4 | 12.4 | 34.8 | 37.4 | 87.6 | 15.1
[O-][S+]1CCN(Cc2ccc(-c3ccc4ncnc(Nc5ccc(OCc6ccccc6)c(F)c5)c4c3)o2)CC1 | -3.52 | 0.34 | 0.62 | 84.1 | 90.7 | 42.6 | 84.9 | 39.7 | 68.6 | 4.05 | 10.7 | 3.03 | 0.99 | 0.8 | -0.21 | 4.64 | 4.32 | 4.58 | -1.51 | 4.14
Nc1ncnc2occ(-c3ccc(NC(=O)Nc4cccc(C(F)(F)F)c4)cc3)c12 | 44.4 | 64 | 79.2 | 1.36 | 7.97 | 3.92 | 6.22 | 2.76 | 3.15 | 2.8 | 4.59 | 0.78 | 5.43 | 17.2 | 85 | 18.4 | 50.6 | 46.8 | 78.3 | 74.1
O=C1NC(=O)C(c2ccccc2Cl)=C1Nc1cccc(O)c1 | 3.08 | -0.34 | -0.1 | 2.49 | 5.23 | 3.81 | 3.71 | 0.72 | 3.71 | 1.27 | 0.02 | 0.56 | 1.35 | 2.61 | 1.5 | 2.51 | 2.67 | 5.56 | 2.36 | 5.61
COC(=O)Nc1nc2cc(Oc3ccc(NC(=O)Nc4cccc(C(=O)O)c4)cc3)ccc2[nH]1 |  | 8.64 | 48.8 | -1.69 | -2.11 | 2.63 | 2.26 | 2.15 | 0.36 | 1.78 | 0.98 | -0.04 | 1.58 | -2.05 | -4.67 | -2.34 | -2.49 | 4.23 | 5.32 | 0.25
CN(C)c1cc2c(Nc3ccc4nc(Cc5ccccc5)[nH]c4c3)ncnc2cn1 | 55.3 | 3.16 | 7.23 | 66.6 | 77.6 | 16.1 | 48.1 | 27.3 | 40.3 | 3.48 | 6.78 | 3.54 | 7 | 2.13 | 2.37 | 7.81 | 5.67 | 11.6 | 15.2 | 9.32
COc1ccccc1Nc1ncc(-c2ccccc2)o1 | 3.11 | 0.86 | 0.42 | 1.13 | 5.3 | 0.79 | 0.46 | 1.31 | 1.75 | 2.11 | 2.18 | 1.54 | 1.28 | 2.74 | 1.76 | 2.8 | 4.86 | 7.21 | 12.8 | 7.35
CS(=O)(=O)Nc1ccc(N/C=C2\C(=O)Nc3ccccc32)cc1 | -6.43 | 0.64 | 0.83 | 0.27 | 1.45 | -0.02 | -5.94 | 0.35 | -1.41 | -1.68 | -1.95 | 0.26 | -4.58 | -2.34 | -1.5 | -5.95 | -4.36 | -6.81 | -2.53 | -6.42
